High-throughput results deposited in PubChem by several laboratories.
CYP2C9 activ: CYP2C9 (human) activation. P11712. recombinant CYP2C9, luciferin-H conversion, luminescence; stronger effect = higher value; factor 1 = untreated enzyme, 0 = blocked. activation factor at 5 µM. 96,000 compounds, 1.4% hits;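 active means activation factor of 2 or more for CYP2C9 at a 5 µM dose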;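 further: 0 = sulfaphenazole-blocked wells and 1 = vehicle-only wells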
CYP2C19 inh: blocks human cytochrome P450 2C19; CYP2C19 Supersomes, luciferin-H EGE luminescence, 30 min; inhibition, % at 5 µM; AID 778; 96,000 compounds, 21% hits; P33261;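 active means CYP2C19 inhibition above a set limit at 5 µM in the primary screen, cut at about 50% in these data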;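 further: plate controls were negative control wells for no effect and 2.5 mM tranylcypromine positive control for full effect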
Target sequence (P33261 whole entry, looked up): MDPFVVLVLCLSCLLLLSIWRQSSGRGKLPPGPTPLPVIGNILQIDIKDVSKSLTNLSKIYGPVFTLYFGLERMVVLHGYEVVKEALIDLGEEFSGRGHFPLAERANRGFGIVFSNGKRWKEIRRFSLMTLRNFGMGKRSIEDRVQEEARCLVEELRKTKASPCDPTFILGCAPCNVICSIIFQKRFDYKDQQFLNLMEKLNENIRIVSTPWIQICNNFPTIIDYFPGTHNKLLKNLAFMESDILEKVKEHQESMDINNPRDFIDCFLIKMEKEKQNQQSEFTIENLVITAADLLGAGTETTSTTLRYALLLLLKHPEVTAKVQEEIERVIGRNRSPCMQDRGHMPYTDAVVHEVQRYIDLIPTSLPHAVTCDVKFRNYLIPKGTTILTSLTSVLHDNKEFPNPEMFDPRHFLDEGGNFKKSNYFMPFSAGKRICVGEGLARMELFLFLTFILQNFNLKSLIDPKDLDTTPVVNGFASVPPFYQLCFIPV
sEH inhibitor: blocks human soluble epoxide hydrolase activity; 91,000 compounds, 0.34% hits; inhibition, % at 2 µM; P34913; recombinant human sEH enzymatic activity assay; in the data active means inhibition above about 80%
CYP2C9 inh: blocks human cytochrome P450 2C9; CYP2C9 Supersomes, luciferin-H conversion, luminescence; inhibition, % at 5 µM; 96,000 compounds, 20% hits;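 active means blocking of liver enzyme CYP2C9 beyond about 50% at 5 µM, limit read from the data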
sEH act: activators of human soluble epoxide hydrolase; activation, % at 2 µM; purified human sEH enzymatic activity, activator screen; 91,000 compounds, 0.04% hits; in the data active means activation above about 37%
CYP2C19 activ: increases human CYP2C19 enzyme activity. recombinant CYP2C19, luciferin-H EGE luminescence; stronger effect = higher value; 0 = fully inhibited enzyme, 1 = untreated enzyme. activation factor at 5 µM. 96,000 tested, under 10 active. AID 1025;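 active means activation factor of at least 2 at 5 µM in the primary screen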;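 further: 0 = wells with 2.5 mM tranylcypromine and 1 = vehicle-only wells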
An asterisk follows results filed as active; x = no result given. Sampled rows, rich in hits. Any-hit rate of the full collection: about 27%.

SMILES | CYP2C9 activ | CYP2C19 inh | sEH inhibitor | CYP2C9 inh | sEH act | CYP2C19 activ
Cc1nn(C(=O)c2ccccc2)c2c1C(=O)CC(C)(C)C2 | 0.3 | 80* | -6 | 69* | 1 | 0.2
Cc1cc(C)cc(NC(=O)Cn2c(=O)oc3cc(S(=O)(=O)N4CC(C)CC(C)C4)ccc32)c1 (configuration not stated) | 0.4 | 31 | -11 | 56* | 10 | 0.7
CN(CCO)C(=O)CCC(=O)Nc1ccc(S(N)(=O)=O)cc1 | 1.3 | -9 | -8 | -25 | 6 | 1.1
COCCCn1c(N)c(-c2nc3ccccc3n2C)c2nc3ccccc3nc21 | 0.3 | 70* | 8 | 66* | -10 | 0.3
CCOc1ccccc1NC(=O)CSc1c(C)n[nH]c1C | 1.3 | -2 | -4 | -31 | 7 | 1
O=C(NCC(=O)N(Cc1cccs1)C(C(=O)NC1CCCCC1)c1ccncc1)c1ccco1 (configuration not stated) | x | x | 3 | x | 0 | x
CCOc1ccccc1-c1nnc(SCC(=O)Nc2ccccc2)o1 | 2.4* | 41 | 16 | -138 | -12 | 0.6
CCOC(=O)c1[nH]c(C)c(C(=O)NC2CCCCCC2)c1C | x | x | 4 | x | -1 | x
COc1ccc2cc(/C=N/NC(=O)CSCc3ccc([N+](=O)[O-])cc3)c(Cl)nc2c1 | 1 | 12 | 18 | 3 | -16 | 0.9
CCC(=O)NCCNc1nc2cc(C)c(C)cc2cc1C#N | 0.3 | 50* | 8 | 72* | -11 | 0.5
Cc1ccc(Cc2nnc3n(-c4cccc(C)c4)nc(C(=O)c4ccccc4)n3c2=O)cc1 | x | x | 1 | x | -1 | x
COc1ccc(N=C2C(=O)Nc3c(C)cccc32)cc1 | 0.9 | -2 | -5 | 5 | 2 | 1
C(=N\N1CCN(Cc2ccccc2)CC1)/c1cccs1 | 0.9 | 60* | 11 | 13 | -12 | 0.4
CCCC(c1nnnn1C(C)(C)CC)N(Cc1ccco1)Cc1cc2ccc(OC)cc2[nH]c1=O (configuration not stated) | 0.6 | 29 | -1 | 41 | 1 | 0.7
CN(C)c1ccc(/C=C(\C#N)C(=O)Nc2nc3c(s2)CCN(Cc2ccccc2)C3)cc1 | 0.8 | 46 | 2 | 20 | -3 | 0.5
COc1cccc(C2C(C(=O)c3cc4ccccc4o3)=C(O)C(=O)N2c2cc(C)on2)c1OC (configuration not stated) | 0.7 | -4 | 4 | 30 | -6 | 1
CC(C)c1ccc(O)c(NC(=O)c2cccnc2)c1 | 0.5 | 70* | 14 | 48 | -16 | 0.3
Cc1ccc(-c2cc(C(F)F)n3ncc(C(=O)N4CCCc5ccccc54)c3n2)cc1 | x | x | 5 | x | -3 | x
COc1ccc(CC(NC(C)=O)C(=O)NC2CCN(S(=O)(=O)c3cccc4ccccc34)CC2)cc1OC (configuration not stated) | 0.9 | 19 | 4 | 8 | -6 | 0.8
CCOC(=O)CSc1nnc(CNC(=O)c2ccc(OC)c(OC)c2)n1C | 1.2 | -20 | 1 | -19 | 0 | 1.2
Cc1[nH]nc2c1/C(=N\O)CC(C)(C)C2 | 0.7 | 51* | 7 | 26 | -6 | 0.5
O=C(Cn1sc2ccccc2c1=O)NC12CC3CC(CC(C3)C1)C2 | 0.1 | 39 | 22 | 90* | -21 | 0.6
CC1CN(S(=O)(=O)c2ccc(NC(=O)CCCN3C(=O)c4ccccc4C3=O)cc2)CC(C)O1 (configuration not stated) | 0.5 | 28 | 68 | 50* | -68 | 0.7
CSCC[C@H](NC(=O)CCNC(C)=O)c1nc2ccccc2[nH]1 | 1.1 | -2 | -8 | -12 | 8 | 1
CCC(C)(C)C1CCc2c(sc(NC(=O)c3ccoc3C)c2C(N)=O)C1 (configuration not stated) | 1.2 | -4 | -2 | -16 | 4 | 1
SMILES | CYP2C9 activ | CYP2C19 inh | sEH inhibitor | CYP2C9 inh | sEH act | CYP2C19 activ
Cn1c(Cc2cccs2)n[nH]c1=S | 1.1 | 4 | 5 | -7 | -6 | 1
CC1=C(C(=O)OCc2ccccc2)C(c2ccsc2)C(C#N)=C(N)O1 (configuration not stated) | x | x | 22 | x | -20 | x
O=C(Cn1cnc2ccc(Br)cc2c1=O)c1cccs1 | 0.5 | 78* | 0 | 52* | -1 | 0.2
COc1ccc(C(=O)Oc2ccc(/C=N/O)cc2)cc1 | 1.1 | 5 | x | -11 | x | 0.9
COC(=O)c1c(C)oc2c1cc(NS(=O)(=O)c1cccs1)c1ccccc12 | 0.1 | 92* | 6 | 95* | -6 | 0.1
Cc1cccc(NC(=O)CSc2nc3ccc(NC(=O)CSc4nnnn4-c4ccccc4)cc3s2)c1C | 0.3 | 19 | 28 | 68* | -26 | 0.8
COc1ccccc1CNC(=O)C(C)NS(=O)(=O)c1ccc(C)cc1 (configuration not stated) | 2.1* | 20 | 8 | -108 | -5 | 0.8
